High-throughput results: PubChem, National Center for Advancing Translational Sciences (NCATS)
Giardia FBPA inh = inhibitors of Giardia lamblia fructose-1,6-bisphosphate aldolase; actives 0.71% (n = 290,000); A8B2U2; Potency, µM (series often up to 59.6 µM), most hits filed as inhibitors; purified Giardia FBPA; AID 2451; also: nearly all actives have a fitted effect of over 55% in size
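40 nM FBPA preincubated 10 min at RT with compound (up to 57.5 uM final), then substrate plus GAPDH/TPI/NAD/arsenate coupling and diaphorase/resazurin added. Fluorescence read after 20 min at RT, 525/598 nm.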
Cycloheximide cs = counter-screen hit for Shiga toxin inhibitors, cycloheximide; cell reporter, cycloheximide protein synthesis inhibition counterscreen; max response, %; actives 12% (n = 300,000); AID 2314; in the data active = max response mostly above about 13%, no sharp cut-off; inactive = mostly below about 14%; also: read at 38.3 µM for the half of the compounds with a filed dose
LmPK inh = inhibitors of Leishmania mexicana pyruvate kinase; purified LmPK, Kinase-Glo ATP luminescence, 1 h; Potency, µM (doses to about 57.5 µM), most hits filed as inhibitors; actives 0.37% (n = 290,000)
Target sequence (Q27686 whole entry, looked up): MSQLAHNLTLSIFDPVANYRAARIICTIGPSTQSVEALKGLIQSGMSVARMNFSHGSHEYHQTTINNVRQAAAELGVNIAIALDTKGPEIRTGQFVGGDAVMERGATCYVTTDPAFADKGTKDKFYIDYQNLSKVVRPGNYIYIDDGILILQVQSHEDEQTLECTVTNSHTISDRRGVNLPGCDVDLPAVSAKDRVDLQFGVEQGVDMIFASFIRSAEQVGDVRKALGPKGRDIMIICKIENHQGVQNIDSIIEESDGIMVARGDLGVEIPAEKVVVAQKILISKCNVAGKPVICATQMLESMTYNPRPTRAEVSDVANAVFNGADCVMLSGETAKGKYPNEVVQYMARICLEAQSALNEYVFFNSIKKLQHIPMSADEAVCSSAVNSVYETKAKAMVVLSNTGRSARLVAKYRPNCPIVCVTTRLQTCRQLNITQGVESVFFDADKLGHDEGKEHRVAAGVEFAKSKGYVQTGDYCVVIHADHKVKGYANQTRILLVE
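In 50 mM imidazole pH 7.2 with 7 mM MgCl2, LmPK (0.1 nM) turned over PEP (0.5 mM) and ADP (0.1 mM) for 1 h at room temperature. Luciferase read-out of ATP.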
Sm TGR inh = inhibitors of Schistosoma mansoni thioredoxin glutathione reductase | AID 485364 | purified TGR, DTNB reduction, TNB absorbance 405 nm | actives 3% (n = 360,000) | Potency, µM (highest dose often 114 µM), actives largely listed as inhibitors | Q962Y6; also: nearly all actives have a fitted effect of over 60% in size
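Kinetic colorimetric format: TGR-catalysed, NADPH-driven DTNB reduction monitored via TNB absorbance. Enzyme dispensed at 20 nM; compound exposure 15 min at room temperature before reaction start.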
Shiga inhibitor = Shiga toxin inhibition; inhibition, % at 38.7 µM; AID 2315; Vero cells, Shiga toxin protein synthesis inhibition reporter; actives 9.2% (n = 290,000); in the data active = inhibition mostly above about 28%, no sharp cut-off; inactive = mostly below about 43%
Tb PYK inh = blocks Trypanosoma brucei pyruvate kinase; actives 0.12% (n = 410,000); TbPYK enzyme, Kinase-Glo Plus ATP luminescence, 45 min; Potency, µM (series often up to 76.8 µM), actives largely listed as inhibitors; Q57TT1; also: nearly all actives have a fitted effect of over 50% in size
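Luminescent Kinase-Glo Plus end-point after 45 min room-temperature reaction of T. brucei pyruvate kinase started with 130 uM ADP (final). Buffer TEA 50 mM pH 7.2 with KCl, MgCl2, BSA, Tween-20; titration-based qHTS with fitted concentration-effect curves.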
Large screens that a line does not name were inactive. Many of the other results were omitted from the sample, so hits are more common in it than they were. Unless noted, calls follow the shape of the dose curve; as a rule, active = well fitted curve in the direction sought with a large enough effect; inconclusive = small, poorly fitted or top-dose-only effect, or another doubt; inactive = no such curve, though single readings can be large; an effect the other way counts as inactive or inconclusive.

CCc1ccc(CCC(=O)Nc2nccs2)o1	Cycloheximide cs 34, Sm TGR inh 32µM, Shiga inhibitor 60
O=C(O)c1ccc(COc2ccccc2Cl)cc1	Giardia FBPA inh inconclusive, Cycloheximide cs 28.5, Shiga inhibitor 145.2
CCOC(=O)c1ccc(N/C=C/C(=O)c2ccco2)cc1	Cycloheximide cs 40, LmPK inh 14µM, Shiga inhibitor 66
CN(CC1COc2ccccc2O1)C(=S)Nc1ccccc1F (stereo not drawn)	none
CCCSc1ncc(Cl)c(C(=O)Nc2c(C(=O)Nc3ccc(OC)cc3)oc3ccccc23)n1	none (no result: Giardia FBPA inh, Cycloheximide cs, LmPK inh, Shiga inhibitor)
CC(OC(=O)/C(C#N)=C/c1ccc(N(C)C)cc1)C(=O)NCc1ccco1 (stereo not drawn)	none (no result: Giardia FBPA inh, Cycloheximide cs, LmPK inh, Shiga inhibitor, Tb PYK inh)
c1ccc(OCCSc2nc3ccccc3o2)cc1	Cycloheximide cs 22, Shiga inhibitor 99
C#CCOCCOCCOCCNc1nc(N2CCN(C(=O)C([C@@H](C)CC)n3cc(C(N)CO)nn3)CC2)nc(N2CCN(C(=O)[C@H](CCC(=O)O)n3cc(C(N)Cc4ccc(O)cc4)nn3)CC2)n1 (stereo partly drawn)	Sm TGR inh inconclusive (no result: Tb PYK inh)
CCc1ccc(OCC(=O)Nc2cc(-c3nc4cc(C)ccc4o3)ccc2C)cc1	none (no result: Giardia FBPA inh, Cycloheximide cs, LmPK inh, Shiga inhibitor)
CSc1ccc(CNc2ccccn2)cc1	Cycloheximide cs 38, Shiga inhibitor 117
COc1ccc(NC(=S)Nc2cc(C)[nH]n2)cc1Cl	Giardia FBPA inh inconclusive, Cycloheximide cs 45, Sm TGR inh inconclusive, Shiga inhibitor 90
Nc1ncn(C(=S)Nc2ccccc2)n1	none (no result: Giardia FBPA inh, Cycloheximide cs, LmPK inh, Sm TGR inh, Shiga inhibitor)
O=C(c1ccco1)C(O)c1ccco1 (stereo not drawn)	Sm TGR inh 20µM
CO[C@H]1C[C@@H]2CC[C@@H](C)[C@@](O)(O2)C(=O)C(=O)N2CCCC[C@@H]2C(=O)O[C@H]([C@H](C)C[C@@H]2CC[C@H](OCCO)[C@H](OC)C2)CC(=O)[C@H](C)C=C(C)[C@@H](O)[C@@H](OC)C(=O)[C@H](C)C[C@H](C)C=CC=CC=C1C	none (no result: Giardia FBPA inh, Cycloheximide cs, LmPK inh, Sm TGR inh, Shiga inhibitor)
O=C(N/N=C/c1ccncc1)c1ccccn1	Giardia FBPA inh inconclusive, Cycloheximide cs 35, Shiga inhibitor 72
COC(=O)C(Cc1ccccc1)NC(=S)NC(=O)c1ccccc1 (stereo not drawn)	Sm TGR inh inconclusive
O=C(O)c1ccc(-c2nnc(-c3ccc([N+](=O)[O-])cc3)o2)cc1	none
O=C(c1ccco1)N1CCN(c2ccc([N+](=O)[O-])cc2F)CC1	Cycloheximide cs 13, Sm TGR inh 35µM, Shiga inhibitor 40 (no result: Giardia FBPA inh)
O=[N+]([O-])c1ccccc1/C=N/NC1=NCCCCC1	Cycloheximide cs 77, Shiga inhibitor 43
Cc1[nH]c2ccccc2c1N=Nc1ccc(F)cc1	Cycloheximide cs 19
CCCC[C@@H]1C[C@H]1C(NC(=O)Cc1ccccc1)c1ccc(-c2ccccc2)cc1 (stereo partly drawn)	none (no result: Cycloheximide cs, LmPK inh, Sm TGR inh, Shiga inhibitor, Tb PYK inh)
COc1ccccc1-c1ccc(NC2CCCCC2)nn1	Cycloheximide cs 30.8, Shiga inhibitor 72.3
Cc1cc(C(=O)COC(=O)CC2Sc3ccccc3NC2=O)c(C)n1-c1ccc2c(c1)OCO2 (stereo not drawn)	Cycloheximide cs 27.0
COc1ccc(NC(=O)c2[nH]ncc2[N+](=O)[O-])cc1	Cycloheximide cs 26
COc1ccc(-c2nnc(SCC(=O)c3cc(C)n(Cc4cccs4)c3C)o2)cc1	none
COc1ccc(CNC(=O)C2CCN(S(=O)(=O)c3ccc(N4CCCC4=O)cc3)CC2)cc1	none (no result: Giardia FBPA inh, Cycloheximide cs, LmPK inh, Sm TGR inh, Shiga inhibitor)
NC(=O)CSc1nnnn1-c1ccc2c(c1)OCCO2	none
O=C(O)CN1C(=O)/C(=C\C(Br)=C\c2ccccc2)SC1=S	Giardia FBPA inh inconclusive, Sm TGR inh 20µM
FC(F)(F)c1ccccc1-n1c(-c2ccco2)n[nH]c1=S	Giardia FBPA inh inconclusive, Cycloheximide cs 21, Shiga inhibitor 30, Tb PYK inh inconclusive
CN(C)/C=C1\C(=O)Oc2ccccc2C1=O	none (no result: Giardia FBPA inh, Cycloheximide cs, LmPK inh, Sm TGR inh, Shiga inhibitor)
CCOC(=O)C1C(=O)C=C(c2ccc(NS(C)(=O)=O)cc2)CC1c1ccco1 (stereo not drawn)	none
CCN1CCN(C(=O)c2cc3ccc(OC)cc3[nH]2)CC1	Cycloheximide cs 31, Shiga inhibitor 60
CC(=O)N(c1ccccc1C)C1CCCC1	none
COc1ccc(C)c2sc(=NC(=O)c3cccc(N4C(=O)CCC4=O)c3)n(C)c12	Cycloheximide cs 20
CC(=O)OCC1=C(C(=O)O)N2C(=O)C(NC(=O)c3ccc(COc4c(C)cccc4Cl)o3)C2SC1 (stereo not drawn)	Sm TGR inh 20µM
CC(=O)c1ccc(COC(=O)c2cc3ccccc3oc2=O)cc1	Cycloheximide cs 24.9
Cc1ccc(NC(=O)C2(C)CCN2C(=O)Cc2cc(F)ccc2F)cc1 (stereo not drawn)	none (no result: Giardia FBPA inh, Cycloheximide cs, LmPK inh, Sm TGR inh, Shiga inhibitor)
O=C(NCc1ccco1)C(c1ccccc1)N(Cc1ccccc1)C(=O)Cn1nnc2ccccc21 (stereo not drawn)	Cycloheximide cs 18
CC(/C=N\NC(=O)CN1CCN(Cc2ccccc2)CC1)=C\c1ccco1	Giardia FBPA inh inconclusive
Cc1[nH]c2ccccc2c1N=Nc1ccccc1F	Cycloheximide cs 24, Shiga inhibitor 53
CCC(=O)Nc1ccc(OCc2nc3ccccc3s2)cc1	Cycloheximide cs 43.8, Shiga inhibitor 117.5
CCCCCCCC1=Cc2ccccc2C(C(C(=O)OC)C(=O)OC)N1C(=O)OC (stereo not drawn)	none (no result: Cycloheximide cs, Sm TGR inh, Shiga inhibitor, Tb PYK inh)
Nc1nnc(SCC(=O)c2ccc3ccccc3c2)s1	Cycloheximide cs 85, Shiga inhibitor 151
Cc1ccnc(NS(=O)(=O)c2ccc(NC(=O)/C=C/c3cccs3)cc2)n1	none
COc1cccc(C2=NOC(C(=O)Nc3cc(C)on3)C2)c1OC (stereo not drawn)	Cycloheximide cs 14
CCn1c(NCc2ccc(N(C)C)cc2)nc2ccccc21	Cycloheximide cs 30, Shiga inhibitor 35
Cc1ccc(NS(=O)(=O)c2cccc(C(=O)NNC(=O)c3cccn3C)c2)c(C)c1	Cycloheximide cs 24.0 (no result: Giardia FBPA inh)
CCSc1nnc(NC(=O)/C=C/c2ccco2)s1	Cycloheximide cs 30.1, Sm TGR inh 22.4µM, Shiga inhibitor 116.7
O=C(N/N=C/c1sc(N2CCOCC2)nc1-c1ccccc1)c1ccc(O)cc1	none (no result: Sm TGR inh)
O=C(O)c1cccc2c1C(=O)c1ccc(-c3ccc(F)cc3OCc3ccccc3)cc1S2(=O)=O	Sm TGR inh 32µM (no result: Giardia FBPA inh, Cycloheximide cs, LmPK inh, Shiga inhibitor)
O=C1NC(=O)C2(CCCc3ccc([N+](=O)[O-])cc32)N1 (stereo not drawn)	none (no result: Giardia FBPA inh, Cycloheximide cs, LmPK inh, Sm TGR inh, Shiga inhibitor)
O=C(CSc1ccc(Cl)cc1)Nc1ccccc1	none (no result: Giardia FBPA inh, Cycloheximide cs, LmPK inh, Sm TGR inh, Shiga inhibitor)
COc1ccc(NC(=O)c2coc3ccccc23)cc1OC	Cycloheximide cs 20, Shiga inhibitor 71
O[C@@H]1COC2[C@@H](O)CO[C@@H]21 (stereo partly drawn)	none (no result: LmPK inh, Sm TGR inh, Tb PYK inh)
